{"source": "PubChem BioAssay (Tox21)", "key": {"[1]": {"experiment": "cAMP Responsive Elements (CRE) small molecule antagonists, cell-based qHTS assay: qHTS cell viability counter screen (AID 2060913); note: nearly all actives have a fitted effect of over 40% in size", "procedure,_shortened": "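Viability of NKH477-stimulated (0.25 uM final) CRE-bla HEK293T cells is measured by CellTiter-Glo luminescence following 3 hrs compound exposure at 37 C.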"}, "[2]": {"experiment": "cAMP Responsive Elements (CRE) small molecule agonists, cell-based qHTS assay: qHTS cell viability counter screen (AID 2060914); note: nearly all actives have a fitted effect of over 50% in size", "procedure,_shortened": "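CRE-bla HEK 293T cells, plated 18 h at 37 °C, were exposed to compounds for 3 h at 37 °C/5% CO2. Viability was then measured in the same wells by CellTiter-Glo luminescence after 30 min at room temperature.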"}}, "note": "Records with an inconclusive call do not appear. Entries that show only a call come without a potency. Values without a mark were called inactive. Activity calls are given as the source filed them. Calls come from the whole dose curve; as a rule, active = well fitted cell-killing curve with a large enough effect in the repeat runs; inconclusive = weak or mixed curves, or effect the other way; inactive = flat fitted curve, though single readings scatter."}
{"smiles": "CCCCNS(=O)(=O)c1ccc(C)cc1", "values": [{"measurement": "Potency", "setting": "[1]", "result": "inactive"}, {"measurement": "Potency", "setting": "[2]", "result": "inactive"}]}
{"smiles": "CC(=O)OC(C)(C)Cc1ccccc1", "values": [{"measurement": "Potency", "setting": "[1]", "result": "inactive"}, {"measurement": "Potency", "setting": "[2]", "result": "inactive"}]}
{"smiles": "CC(C)=CCCC(C)CCOC=O", "note": "(centres undefined)", "values": [{"measurement": "Potency", "setting": "[1]", "result": "inactive"}, {"measurement": "Potency", "setting": "[2]", "result": "inactive"}]}
{"smiles": "Nc1cc(S(=O)(=O)O)ccc1S(=O)(=O)O", "values": [{"measurement": "Potency", "setting": "[1]", "result": "inactive"}, {"measurement": "Potency", "setting": "[2]", "result": "inactive"}]}
{"smiles": "O=Cc1ccc([N+](=O)[O-])cc1", "values": [{"measurement": "Potency", "setting": "[1]", "result": "inactive"}, {"measurement": "Potency", "setting": "[2]", "result": "inactive"}]}
{"smiles": "Cc1c(I)c(=O)n(-c2ccccc2)n1C", "values": [{"measurement": "Potency", "setting": "[1]", "result": "inactive"}, {"measurement": "Potency", "setting": "[2]", "result": "inactive"}]}
{"smiles": "O=C(c1ccccc1)c1ccccc1O", "values": [{"measurement": "Potency", "setting": "[1]", "result": "inactive"}, {"measurement": "Potency", "setting": "[2]", "result": "inactive"}]}
{"smiles": "CCOCOCC", "values": [{"measurement": "Potency", "setting": "[1]", "result": "inactive"}, {"measurement": "Potency", "setting": "[2]", "result": "inactive"}]}
{"smiles": "C=CCOC(=O)c1ccc(C(=O)OCC=C)c(C(=O)OCC=C)c1", "values": [{"measurement": "Potency", "setting": "[1]", "result": "inactive"}, {"measurement": "Potency", "setting": "[2]", "result": "inactive"}]}
{"smiles": "CCCCC(CC)COC(=O)COc1cc(Cl)c(Cl)cc1Cl", "note": "(centres undefined)", "values": [{"measurement": "Potency", "setting": "[1]", "result": "inactive"}, {"measurement": "Potency", "setting": "[2]", "result": "inactive"}]}
{"smiles": "CCCC(C)=O", "values": [{"measurement": "Potency", "setting": "[1]", "result": "inactive"}, {"measurement": "Potency", "setting": "[2]", "result": "inactive"}]}
{"smiles": "CCN(CC)c1ccc2c(c1)Oc1cc(N(CC)CC)ccc1C21OC(=O)c2ccccc21", "values": [{"measurement": "Potency", "setting": "[1]", "result": "inactive"}, {"measurement": "Potency", "setting": "[2]", "result": "inactive"}]}
{"smiles": "C=CCOC(=O)C(=C)C", "values": [{"measurement": "Potency", "setting": "[1]", "result": "inactive"}, {"measurement": "Potency", "setting": "[2]", "result": "inactive"}]}
{"smiles": "O=C(O)CCCC(=O)O", "values": [{"measurement": "Potency", "setting": "[1]", "result": "inactive"}, {"measurement": "Potency", "setting": "[2]", "result": "inactive"}]}
{"smiles": "CCCCOc1ccc(N)cc1", "values": [{"measurement": "Potency", "setting": "[1]", "result": "inactive"}, {"measurement": "Potency", "setting": "[2]", "result": "inactive"}]}
{"smiles": "NCCN", "values": [{"measurement": "Potency", "setting": "[1]", "result": "inactive"}, {"measurement": "Potency", "setting": "[2]", "result": "inactive"}]}
{"smiles": "CC(=O)OCCN(CCOC(C)=O)c1ccc(N=Nc2ccc([N+](=O)[O-])cc2C#N)cc1", "values": [{"measurement": "Potency", "setting": "[1]", "result": "inactive"}, {"measurement": "Potency", "setting": "[2]", "result": "inactive"}]}
{"smiles": "CC(C)(O)c1ccccc1", "values": [{"measurement": "Potency", "setting": "[1]", "result": "inactive"}, {"measurement": "Potency", "setting": "[2]", "result": "inactive"}]}
{"smiles": "CCOC(C)(C)C", "values": [{"measurement": "Potency", "setting": "[1]", "result": "inactive"}, {"measurement": "Potency", "setting": "[2]", "result": "inactive"}]}
{"smiles": "Cc1cc(C(C)(C)C)cc(C)c1CC1=NCCN1", "values": [{"measurement": "Potency", "setting": "[1]", "result": "inactive"}, {"measurement": "Potency", "setting": "[2]", "result": "inactive"}]}
{"smiles": "Cc1cc([N+](=O)[O-])ccc1N", "values": [{"measurement": "Potency", "setting": "[1]", "result": "inactive"}, {"measurement": "Potency", "setting": "[2]", "result": "inactive"}]}
{"smiles": "COc1ccc2c(c1)c(CC(=O)OC/C=C(\\C)CC/C=C(\\C)CCC=C(C)C)c(C)n2C(=O)c1ccc(Cl)cc1", "values": [{"measurement": "Potency", "setting": "[1]", "result": "inactive"}, {"measurement": "Potency", "setting": "[2]", "result": "inactive"}]}
{"smiles": "CCCCCCCCO[C@@H]1O[C@H](CO)[C@@H](O)[C@H](O)[C@H]1O", "values": [{"measurement": "Potency", "setting": "[1]", "result": "inactive"}, {"measurement": "Potency", "setting": "[2]", "result": "inactive"}]}
{"smiles": "CC(C)OC(=O)C(C)N(C(=O)c1ccccc1)c1ccc(F)c(Cl)c1", "note": "(centres undefined)", "values": [{"measurement": "Potency", "setting": "[1]", "result": "inactive"}, {"measurement": "Potency", "setting": "[2]", "result": "inactive"}]}
{"smiles": "Cc1cccc2ccccc12", "values": [{"measurement": "Potency", "setting": "[1]", "result": "inactive"}, {"measurement": "Potency", "setting": "[2]", "result": "inactive"}]}
{"smiles": "CCC1NC(=O)c2cc(S(N)(=O)=O)c(Cl)cc2N1", "note": "(centres undefined)", "values": [{"measurement": "Potency", "setting": "[1]", "result": "inactive"}, {"measurement": "Potency", "setting": "[2]", "result": "inactive"}]}
{"smiles": "Nc1c(S(=O)(=O)O)cc(Br)c2c1C(=O)c1ccccc1C2=O", "values": [{"measurement": "Potency", "setting": "[1]", "result": "inactive"}, {"measurement": "Potency", "setting": "[2]", "result": "inactive"}]}
{"smiles": "NC(=O)C(c1ccccc1)(c1ccccc1)[C@@H]1CCN(CCc2ccc3c(c2)CCO3)C1", "values": [{"measurement": "Potency", "setting": "[1]", "result": "inactive"}, {"measurement": "Potency", "setting": "[2]", "result": "inactive"}]}
{"smiles": "Cc1ccc(C(=O)Oc2ccc(C(O)CNC(C)(C)C)cc2OC(=O)c2ccc(C)cc2)cc1", "note": "(centres undefined)", "values": [{"measurement": "Potency", "setting": "[1]", "result": "inactive"}, {"measurement": "Potency", "setting": "[2]", "result": "inactive"}]}
{"smiles": "CCCCCCCCCCC1CO1", "note": "(centres undefined)", "values": [{"measurement": "Potency", "setting": "[1]", "result": "inactive"}, {"measurement": "Potency", "setting": "[2]", "result": "inactive"}]}
{"smiles": "COC(C)=O", "values": [{"measurement": "Potency", "setting": "[1]", "result": "inactive"}, {"measurement": "Potency", "setting": "[2]", "result": "inactive"}]}
{"smiles": "CC1(C)O[C@@H]2C[C@H]3[C@@H]4C[C@H](F)C5=CC(=O)CC[C@]5(C)[C@H]4[C@@H](O)C[C@]3(C)[C@]2(C(=O)CO)O1", "values": [{"measurement": "Potency", "setting": "[1]", "result": "inactive"}, {"measurement": "Potency", "setting": "[2]", "result": "inactive"}]}
{"smiles": "NC(=O)N(O)[C@@H]1C=C[C@H](Oc2cccc(Oc3ccc(F)cc3)c2)C1", "values": [{"measurement": "Potency", "setting": "[1]", "result": "inactive"}, {"measurement": "Potency", "setting": "[2]", "result": "inactive"}]}
{"smiles": "CCCCCCCCCC/C=C/C#N", "values": [{"measurement": "Potency", "setting": "[1]", "result": "inactive"}, {"measurement": "Potency", "setting": "[2]", "result": "inactive"}]}
{"smiles": "O=C(O)C1(C(=O)Nc2ccc(Cl)cc2Cl)CC1", "values": [{"measurement": "Potency", "setting": "[1]", "result": "inactive"}, {"measurement": "Potency", "setting": "[2]", "result": "inactive"}]}
{"smiles": "CC(C)=CCC/C(C)=C/COC=O", "values": [{"measurement": "Potency", "setting": "[1]", "result": "inactive"}, {"measurement": "Potency", "setting": "[2]", "result": "inactive"}]}
{"smiles": "O=C(CO)[C@@H](O)[C@H](O)[C@H](O)CO", "values": [{"measurement": "Potency", "setting": "[1]", "result": "inactive"}, {"measurement": "Potency", "setting": "[2]", "result": "inactive"}]}
{"smiles": "c1ccc(-c2nc[nH]c2-c2ccccc2)cc1", "values": [{"measurement": "Potency", "setting": "[1]", "result": "inactive"}, {"measurement": "Potency", "setting": "[2]", "result": "inactive"}]}
{"smiles": "O=S(=O)(O)c1ccc2ccccc2c1", "values": [{"measurement": "Potency", "setting": "[1]", "result": "inactive"}, {"measurement": "Potency", "setting": "[2]", "result": "inactive"}]}
{"smiles": "F[B-](F)(F)F", "values": [{"measurement": "Potency", "setting": "[1]", "result": "inactive"}, {"measurement": "Potency", "setting": "[2]", "result": "inactive"}]}
{"smiles": "C=CC(C)CCCC(C)(C)O", "note": "(centres undefined)", "values": [{"measurement": "Potency", "setting": "[1]", "result": "inactive"}, {"measurement": "Potency", "setting": "[2]", "result": "inactive"}]}
{"smiles": "CCOC(=O)C(C)C(C)=O", "note": "(centres undefined)", "values": [{"measurement": "Potency", "setting": "[1]", "result": "inactive"}, {"measurement": "Potency", "setting": "[2]", "result": "inactive"}]}
{"smiles": "CCOC(=O)C1=C(C)NC(C)=C(C(=O)OCC)C1c1ccccc1/C=C/C(=O)OC(C)(C)C", "values": [{"measurement": "Potency", "setting": "[1]", "result": "inactive"}, {"measurement": "Potency", "setting": "[2]", "result": "inactive"}]}
{"smiles": "C[C@]12CC[C@@H]3c4ccc(O)cc4CC[C@H]3[C@@H]1CC[C@@H]2O", "values": [{"measurement": "Potency", "setting": "[1]", "result": "inactive"}, {"measurement": "Potency", "setting": "[2]", "result": "inactive"}]}
{"smiles": "CN1C[C@H]2c3ccccc3Oc3ccc(Cl)cc3[C@@H]2C1", "values": [{"measurement": "Potency", "setting": "[1]", "result": "inactive"}, {"measurement": "Potency", "setting": "[2]", "result": "inactive"}]}
{"smiles": "OC12N=C(c3ccccc3)SC1Cc1cc(Cl)ccc12", "note": "(centres undefined)", "values": [{"measurement": "Potency", "setting": "[1]", "result": "inactive"}, {"measurement": "Potency", "setting": "[2]", "result": "inactive"}]}
{"smiles": "O=C(O)c1cc2ccccc2cc1O", "values": [{"measurement": "Potency", "setting": "[1]", "result": "inactive"}, {"measurement": "Potency", "setting": "[2]", "result": "inactive"}]}
{"smiles": "Cc1ccc(Cl)cc1", "values": [{"measurement": "Potency", "setting": "[1]", "result": "inactive"}, {"measurement": "Potency", "setting": "[2]", "result": "inactive"}]}
{"smiles": "CCCc1nn(C)c2c(=O)[nH]c(-c3cc(S(=O)(=O)N4CCN(C)CC4)ccc3OCC)nc12", "values": [{"measurement": "Potency", "setting": "[1]", "result": "inactive"}, {"measurement": "Potency", "setting": "[2]", "result": "inactive"}]}
{"smiles": "N=C(N)N1CCc2ccccc2C1", "values": [{"measurement": "viability change, negative = cytotoxic", "setting": "[1]", "result": "-0.283% [at 8.39 µM]"}, {"measurement": "activity change, negative = cytotoxicity", "setting": "[2]", "result": "2.66% [at 8.39 µM]"}]}
{"smiles": "C/C=C/C=C/C(=O)O", "values": [{"measurement": "Potency", "setting": "[1]", "result": "inactive"}, {"measurement": "Potency", "setting": "[2]", "result": "inactive"}]}
{"smiles": "OCCOCCN1CCN(C(c2ccccc2)c2ccc(Cl)cc2)CC1", "note": "(centres undefined)", "values": [{"measurement": "Potency", "setting": "[1]", "result": "inactive"}, {"measurement": "Potency", "setting": "[2]", "result": "inactive"}]}
